Reference: PubChem BioAssay (EPA / NIEHS)
Inconclusive results are not listed. Activity calls are given as the source filed them. The calls were made as follows: active = hit-call score of the fitted dose curve at least 0.9, where 1 is the maximum; inconclusive = response in the unintended direction; inactive = score below 0.9.

Read-out: Cytochrome P450 2C19 (Homo sapiens) (UniProt P33261)
Test: CLD_CYP2C19_48hr: CellzDirect (CLD) Gene Expression Assay for xenobiotic metabolism (CYP2C19) at 48 hours (AID 2283700);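 also: fitted upward so actives raise CYP2C19 mRNA above the 0.2% DMSO vehicle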
Description: CLD_48hr is a cell-based, multiplexed-readout assay that uses hepatocyte, a human liver primary cell, with measurements taken at 48 hours after chemical dosing in a 96-well plate.CLD_CYP2C19_48hr is one of 16 assay component(s) measured or calculated from the CLD_48hr assay. It is designed to make measurements of mRNA induction, a form of inducible reporter, as detected with chemiluminescence signals by Quantitative Nuclease Protection Assay (qNPA) technology.Data from the assay component CLD_CYP2C19_48hr was analyzed at the endpoint, CLD_CYP2C19_48hr, in the positive analysis fitting direction relative to DMSO as the negative control and baseline of activity. Using a type of inducible reporter, gain-of-signal activity can be used to understand changes in the reporter gene as they relate to the gene CYP2C19. Furthermore, this assay endpoint can be referred to as a primary readout. To generalize the intended target to other relatable targets, this assay endpoint is annotated to the cyp intended target family, where subfamily is xenobiotic metabolism.
Human hepatocyte cultures were treated daily for two consecutive days with fresh dosing solutions containing appropriate concentrations of the 320 ToxCast chemicals (chemical identities were blinded to CellzDirect and other ToxCast collaborators), vehicle control (0.2% DMSO), and positive control inducers as summarized in Table 1. Due to the large number of treatment groups and chemicals examined, the ToxCast chemicals were divided into two groups (spanning two independent cultures of hepatocytes from separate donor preparations (Hu778: ToxCast plates 1 and 2; Hu776: ToxCast plates 3 and 4). Each preparation of human hepatocyte cultures was treated with respective vehicle control, medium only control, set of six positive controls/reference chemicals for the five hepatic receptor pathways, and a subset of eight of the ToxCast chemicals (indoxacarb, pyrithiobac-sodium, norflurazon, cyhalofop-butyl, methomyl, thiram, acetochlor, and propiconazole). These replicate data, coupled with internal replicates designed within the blinded ToxCast chemical library, provided additional data to evaluate interindividual differences between hepatocyte preparations and their potential impact on chemical profiles.Cell morphology and integrity were evaluated using phase-contrast microscopy as an indicator of hepatocyte cell health (Tyson & Green, 1987). Cultures for each treatment group (i.e., media, vehicle [0.2% DMSO], positive control inducers [multiple concentrations], and the ToxCast chemicals [multiple concentrations]) were observed and cell morphology was assessed relative to vehicle control cultures at each harvest time point (0, 6, 24, or 48 h). […] Images were evaluated at the conclusion of the study to assess changes in cell integrity and account for the effects of chemical exposure on uncharacteristic changes in concentration-dependent gene expression profiles. The results from these determinations of apparent cytotoxicity were annotated (yes/no) alongside the corresponding qNPA data for reference.At the conclusion of each treatment period, hepatocyte cultures (96-well) were washed with 1 volume of HBSS, lysed by addition of 25 ul ArrayPlate lysis buffer (HTG, Tucson, AZ), and 70 ul/well of Denaturation Oil, denatured by incubation at 95C for 10 min, and frozen at approximately -70C until analysis by nuclease protection assay (qNPA) (Roberts et al., 2007). For qNPA analysis, cell lysates were thawed at 50C for approximately 30 min, qNPA probes were added, and samples were incubated at 95C for 10 min to begin the detection process by denaturing the target RNA, dissociating the duplexes and secondary structure hybridization. At the conclusion of the hybridization period, S1 nuclease reagent was added to each sample to digest all nonprotected nucleotides at 50C for 60-90 min. […]

Sequence of Cytochrome P450 2C19 (Homo sapiens) (P33261 whole entry, looked up): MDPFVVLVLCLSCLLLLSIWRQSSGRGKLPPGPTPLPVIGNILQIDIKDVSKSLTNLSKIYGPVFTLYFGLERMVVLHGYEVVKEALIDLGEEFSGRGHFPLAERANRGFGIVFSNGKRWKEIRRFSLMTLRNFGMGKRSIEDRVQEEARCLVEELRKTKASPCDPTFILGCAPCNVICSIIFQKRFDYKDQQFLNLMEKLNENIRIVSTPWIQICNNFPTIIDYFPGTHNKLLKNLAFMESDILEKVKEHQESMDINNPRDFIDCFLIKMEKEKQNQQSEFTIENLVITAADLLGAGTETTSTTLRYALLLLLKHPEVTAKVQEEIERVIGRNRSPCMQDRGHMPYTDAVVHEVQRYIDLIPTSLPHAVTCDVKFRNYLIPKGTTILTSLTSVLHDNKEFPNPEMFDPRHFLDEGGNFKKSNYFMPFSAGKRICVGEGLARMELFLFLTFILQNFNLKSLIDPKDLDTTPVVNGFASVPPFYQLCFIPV

SMILES | outcome
C=CCOC(=O)C(C)(C)OC(=O)c1cc(-n2c(=O)cc(C(F)(F)F)n(C)c2=O)ccc1Cl | inactive
Nc1cnn(-c2ccccc2)c(=O)c1Cl | inactive
COc1cc(OC)nc(NC(=O)NS(=O)(=O)c2ncccc2OCC(F)(F)F)n1 | inactive
CC1(C)C(C(=O)OC(C#N)c2cccc(Oc3ccccc3)c2)C1(C)C (stereo not drawn) | inactive
CCCN(CC)CC1COC2(CCC(C(C)(C)C)CC2)O1 (stereo not drawn) | inactive
CCN(CC)C(=O)C(C)Oc1cccc2ccccc12 (stereo not drawn) | inactive
N#CN=C1SCCN1Cc1ccc(Cl)nc1 | inactive
CC(C)Oc1cccc(NC(=O)c2ccccc2C(F)(F)F)c1 | inactive
CCSC(=O)N1CCCCCC1 | inactive
CC(C)(C)C(=O)C(Oc1ccc(Cl)cc1)n1cncn1 (stereo not drawn) | inactive
COC(=O)c1c(C(F)F)nc(C(F)(F)F)c(C2=NCCS2)c1CC(C)C | inactive
CC(C)=CC1C(C(=O)OCc2coc(Cc3ccccc3)c2)C1(C)C (stereo not drawn) | inactive
CC1(C)C(C=C(Cl)Cl)C1C(=O)OC(C#N)c1cccc(Oc2ccccc2)c1 (stereo not drawn) | inactive
CCNC(=O)NC(=O)C(C#N)=NOC | inactive
CC(C)N1C(=O)c2ccccc2NS1(=O)=O | inactive
CO/N=C(/C1=NOCCO1)c1ccccc1Oc1ncnc(Oc2ccccc2Cl)c1F | inactive
COc1ccc(-c2ccccc2)cc1NNC(=O)OC(C)C | inactive
COc1cc(Cl)c(OC)cc1Cl | inactive
CC1(C)CON(Cc2ccccc2Cl)C1=O | inactive

SMILES | outcome
Cc1nc(N(C)C)nc(OC(=O)N(C)C)c1C | inactive
Clc1nc(Cl)nc(Nc2ccccc2Cl)n1 | inactive
COCC(=O)N(c1c(C)cccc1C)C(C)C(=O)OC (stereo not drawn) | inactive
CCCC(=NOCC)C1=C(O)CC(CC(C)SCC)CC1=O (stereo not drawn) | inactive
CCOc1nc(F)cc2nc(S(=O)(=O)Nc3c(Cl)cccc3Cl)nn12 | inactive
N#Cc1c(Cl)cccc1Cl | inactive
CN=C=S | inactive
C=C(C)CN(CC)c1c([N+](=O)[O-])cc(C(F)(F)F)cc1[N+](=O)[O-] | inactive
CCOC(=O)C(C)OC(=O)c1cc(Oc2ccc(C(F)(F)F)cc2Cl)ccc1[N+](=O)[O-] (stereo not drawn) | inactive
CNC(=O)N(C)c1nnc(C(C)(C)C)s1 | inactive
CC(C)C1(C)N=C(c2ncccc2C(=O)O)NC1=O (stereo not drawn) | inactive
CS(=O)(=O)c1ccc(C(=O)C2C(=O)CCCC2=O)c([N+](=O)[O-])c1 | inactive
O=C1C2CC=CCC2C(=O)N1SC(Cl)(Cl)Cl (stereo not drawn) | inactive
COP(=O)(OC)O/C(C)=C/C(=O)N(C)C | inactive
O=C(O)c1c(Cl)ccc2cc(Cl)cnc12 | inactive
CC(C)N1C(=O)N(c2ccccc2)CSC1=NC(C)(C)C | inactive
COC(=O)NS(=O)(=O)c1ccc(N)cc1 | inactive
O=c1n(Cl)c(=O)n(Cl)c(=O)n1Cl | inactive
Nc1c(Cl)c(Cl)nc(C(=O)O)c1Cl | inactive
